OvCa metastasis – inhibitors of ovarian cancer cell adhesion and invasion in omental model | SKOV3ip1-GFP adhesion/invasion on 3D omental model, fluorescence | hit rate 0.1% among 46,000 | Potency, µM (top dose mostly 45.8 µM), most hits filed as inhibitors | AID 1963576; note: nearly all actives have a fitted effect of over 65% in size
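qHTS, 4-pt dose (0.36-46 umol/L); SKOV3ip1-GFP, 1,200 cells/well, no FBS; primary omental fibroblast/mesothelial co-culture 48 h pre-grown; 2 h RT + 16 h 37 C; PBS wash, 4% PFA; GFP count 488/509 nm.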
mTORC1 inh – mTORC1 pathway inhibition measured by phospho-rpS6; Tsc2-/- p53-/- MEF, phospho-rpS6 immunofluorescence/PI, 24 h; Potency, µM (series often up to 38.3 µM), most hits filed as inhibitors; hit rate 0.78% among 44,000; note: nearly all actives have a fitted effect of over 50% in size
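Read-out: phospho-S6 Alexa-488 intensity over PI intensity per well, scored as % active cells using thresholds from rapamycin (7.5 nM) and DMSO controls. Tsc2-/-, p53-/- MEFs exposed to compound for 24 h; PI cell count recorded as viability.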
p53null 39C tox – selectivity test: cytotoxicity in p53 null cells, nonpermissive temperature | AID 904 | Potency, µM (top dose mostly 46.1 µM), usual class: cytotoxic | H1299 p53-null (neo) cells, 39C, ATPlite viability, 24 h | hit rate 0.97% among 55,000; note: nearly all actives have a fitted effect of over 50% in size
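H1299 lung cancer cells, p53-null (H1299-neo) or expressing p53 A138V (H1299-p53A138V), were plated overnight at 37C, then exposed to compounds at up to 46 uM for 24 hr at 39C. Viability was read by ATP-based luminescence.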
S16 viability – S16 Schwann cell cytotoxicity; S16 Pmp22-F2sN Schwann cells viability, CellTiter-Glo, 24 h; Potency, µM (doses to about 57.5 µM), most hits filed as cytotoxic; hit rate 0.48% among 43,000; AID 1508642; note: nearly all actives have a fitted effect of over 65% in size
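Viability was measured by CellTiter-Glo luminescence (15 min, room temperature). This followed 24 h at 37 °C of compound exposure (23 nL pin transfer) in S16 Pmp22-F2sN Schwann cells, 500-1,000 per well.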
p53null 32C kill – kills p53 null cells at the permissive temperature. H1299-neo p53 null cells, ATP luminescence, 24 h, 32C. Potency, µM (highest dose often 46.1 µM), usual class: cytotoxic. hit rate 0.62% among 55,000. AID 903; note: nearly all actives have a fitted effect of over 55% in size
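H1299-neo (p53-null) cells, 600/well, were pre-incubated overnight at 37C, then exposed to compounds at up to 46 uM for 24 hr at 32C. Viability was measured as ATP content by luminescence, and AC50 values came from Hill fits.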
PMP22 txn – PMP22 gene transcription modulation | hit rate 2% among 43,000 | Potency, µM (series often up to 57.5 µM), usual class: inhibitors | S16 Pmp22-F2sN Schwann cells, FLuc/NLuc coincidence luminescence, 24 h; active = clear falling dose curves in both reporters; inconclusive = both reporters move, but less clearly or upward; inactive = either reporter flat; the % is the NLuc reporter signal
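Transcriptional readout in edited S16(c9) cells: two luciferases reported from the Pmp22 locus, measured in turn after 24 h compound incubation.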
NLuc saturating – counter-screen for PMP22 expression modulators: NanoLuc inhibition, saturating substrate; hit rate 4% among 690; shares compounds with PMP22 txn; AID 1508638; Secreted NLuc enzyme (filtered S16 cell medium), Nano-Glo luminescence; Potency, µM (series often up to 57.5 µM), hits mostly inhibitors
NLuc Km ctr – inhibits NanoLuc under Km conditions, PMP22 counter-screen; Potency, µM (series often up to 57.5 µM), most hits filed as inhibitors; hit rate 5% among 690; shares compounds with PMP22 txn; secreted NLuc enzyme, coelenterazine luminescence, Km conditions; AID 1508639
FLuc ctr PMP22 – firefly luciferase enzyme inhibition artifact for PMP22 screen. shares compounds with PMP22 txn. purified P. pyralis FLuc, luminescence, 10 min. Potency, µM (top dose mostly 57.5 µM), usual class: inhibitors. 690 tested, under 10 active. AID 1508640
Target sequence (P08659 whole entry, looked up): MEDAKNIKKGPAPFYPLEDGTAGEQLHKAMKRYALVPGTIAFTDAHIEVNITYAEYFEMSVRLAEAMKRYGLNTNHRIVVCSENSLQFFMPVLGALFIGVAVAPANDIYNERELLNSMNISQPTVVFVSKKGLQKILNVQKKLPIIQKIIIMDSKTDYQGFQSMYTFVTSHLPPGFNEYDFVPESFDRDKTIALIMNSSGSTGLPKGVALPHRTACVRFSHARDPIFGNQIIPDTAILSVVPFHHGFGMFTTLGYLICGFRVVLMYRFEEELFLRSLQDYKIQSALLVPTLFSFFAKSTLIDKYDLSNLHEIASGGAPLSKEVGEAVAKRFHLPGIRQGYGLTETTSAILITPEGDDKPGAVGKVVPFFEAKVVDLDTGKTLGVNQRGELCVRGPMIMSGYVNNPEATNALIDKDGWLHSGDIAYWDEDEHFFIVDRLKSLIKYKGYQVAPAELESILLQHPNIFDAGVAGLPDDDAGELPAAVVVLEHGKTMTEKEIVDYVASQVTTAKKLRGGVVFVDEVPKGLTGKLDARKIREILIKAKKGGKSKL
S16 viab conf – confirmation of cytotoxicity in S16 Pmp22-F2sN Schwann cells (luciferase reporters placed in the Pmp22 gene) | shares compounds with PMP22 txn | S16 Schwann cells viability, CellTiter-Glo ATP luminescence, 24 h | Potency, µM (titrated, usually from 57.5 µM), most hits filed as cytotoxic | hit rate 7% among 690 | AID 1508641
PMP22 txn cnf – PMP22 transcription modulation, confirmatory; shares compounds with PMP22 txn; S16 Schwann cells Pmp22-F2sN, dual luciferase, 24 h; Potency, µM (series often up to 57.5 µM), usual class: inhibitors; hit rate 22% among 690; active = clear falling dose curves in both reporters; inconclusive = both reporters move, but less clearly or upward; inactive = either reporter flat; the % is the FLuc reporter signal
PMP22 prot conf – confirmation of modulators of rat PMP22 protein expression; AID 1508647; S16 Schwann cells Pmp22-HiBiT, luminescence, 48 h; 95 tested, under 10 active; Potency, µM (highest dose often 27.9 µM), hits mostly inhibitors; shares compounds with PMP22 txn
Large screens that a line does not name were inactive (follow-up assays come after a bar, where shown). Hits are enriched below; roughly 3% of the tested compounds scored in any of these assays. Unless noted, calls come from the whole dose curve; as a rule, active = well fitted curve in the direction sought with a large enough effect; inconclusive = small, poorly fitted or top-dose-only effect, or another doubt; inactive = no such curve, though single readings can be large; an effect the other way counts as inactive or inconclusive.

CC(C)n1nc(-c2ccc3oc(N)nc3c2)c2c(N)ncnc21	none (no result: mTORC1 inh, p53null 39C tox, S16 viability, p53null 32C kill, PMP22 txn)
COc1ccc(C)cc1NS(=O)(=O)c1ccc(-c2cnc(C3CC3)o2)cc1	p53null 39C tox inconclusive, S16 viability inconclusive, PMP22 txn 5.6µM | NLuc saturating inactive | NLuc Km ctr inconclusive | FLuc ctr PMP22 inactive | S16 viab conf inactive | PMP22 txn cnf inconclusive | PMP22 prot conf inconclusive
COc1cccc(CNC(=O)c2cc3c(=O)n(C)c4ccccc4c3n2C)c1	PMP22 txn 12.7µM | NLuc saturating inactive | NLuc Km ctr inactive | FLuc ctr PMP22 inactive | S16 viab conf inactive | PMP22 txn cnf inconclusive
COc1ccc(NC(=O)CCS(=O)(=O)c2nc(-c3cccs3)cc(C(F)(F)F)n2)cc1	OvCa metastasis inconclusive, mTORC1 inh inconclusive, S16 viability inconclusive, p53null 32C kill inconclusive, PMP22 txn 7.6µM | NLuc saturating inactive | NLuc Km ctr inconclusive | FLuc ctr PMP22 inactive | S16 viab conf inconclusive | PMP22 txn cnf 12µM | PMP22 prot conf inactive
O=C(CC1(O)C(=O)Nc2cc(Cl)cc(Cl)c21)c1ccccc1O (stereo unspecified)	none (no result: OvCa metastasis, mTORC1 inh, S16 viability, PMP22 txn)
CCCSc1ncc(Cl)c(C(=O)Nc2nc3ccc(OCC)cc3s2)n1	none
O=C(NCCSc1c[nH]c2ccccc12)c1ccccc1Cl	S16 viability inconclusive, PMP22 txn inconclusive | NLuc saturating inconclusive | NLuc Km ctr inconclusive | FLuc ctr PMP22 inactive | S16 viab conf inactive | PMP22 txn cnf inactive
O=S(=O)(N=Cc1c(O)ccc2ccccc12)c1cccs1	none (no result: mTORC1 inh, p53null 39C tox, S16 viability, p53null 32C kill, PMP22 txn)
COc1cc2c(=O)c(C(=O)c3ccc(C)c(C)c3)cn(Cc3ccccc3F)c2cc1OC	PMP22 txn 16.8µM | NLuc saturating 0.385µM | NLuc Km ctr 0.485µM | FLuc ctr PMP22 inactive | S16 viab conf inactive | PMP22 txn cnf inconclusive
O=C(Cn1c(-c2cccs2)cc2cc(F)ccc21)NCCCN1CCN(c2ccccc2F)CC1	mTORC1 inh inconclusive, S16 viability inconclusive, PMP22 txn inconclusive | PMP22 prot conf inconclusive
COc1ccc(C)cc1NC(=O)c1nnn(CC(=O)Nc2c(C)cccc2C)c1N	PMP22 txn 9.15µM | NLuc saturating inactive | NLuc Km ctr inactive | FLuc ctr PMP22 inactive | S16 viab conf inconclusive | PMP22 txn cnf inconclusive
CC1COC2(CCN(c3nc(=O)c4cc(C(F)(F)F)cc([N+](=O)[O-])c4s3)CC2)O1 (stereo unspecified)	none (no result: mTORC1 inh, p53null 39C tox, S16 viability, p53null 32C kill, PMP22 txn)
CCS(=O)(=O)c1ncc(Cl)c(C(=O)Nc2c(C(=O)c3ccc(C)cc3)oc3ccccc23)n1	S16 viability inconclusive, PMP22 txn 2.1µM | NLuc saturating inactive | NLuc Km ctr inconclusive | FLuc ctr PMP22 inactive | S16 viab conf inconclusive | PMP22 txn cnf 9.3µM | PMP22 prot conf inactive
CC1CCN(S(=O)(=O)c2ccc3c(c2)CCN3C(=O)Nc2ccc(Br)cc2)CC1	PMP22 txn inconclusive

Assay outcomes deposited in PubChem by National Center for Advancing Translational Sciences (NCATS).
